Assay results from PubChem BioAssay (NCATS).
Inconclusive results are not listed. Activity calls are given as the source filed them. Unless noted, calls come from the whole dose curve; as a rule, active = well fitted curve in the direction sought with a large enough effect; inconclusive = small, poorly fitted or top-dose-only effect, or another doubt; inactive = no such curve, though single readings can be large; an effect the other way counts as inactive or inconclusive.

Columns and labels:
[1] = qHTS for Inhibitors of Plasmodium falciparum (DD2) proliferation (AID 504314);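 note: parasite DNA measured by SYBR Green fluorescence after red cell lysis; plate controls were DMSO vehicle for no effect and artemisinin wells for full effect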
Method in brief: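 Normalization used 0.29 uM artemisinin as full inhibition and DMSO as baseline. Parasitized erythrocytes were exposed to compounds for 72 h (37C, 5% CO2), then lysed with saponin/Triton buffer containing SYBR Green I.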

[2] = qHTS for Inhibitors of Plasmodium falciparum (GB4) proliferation (AID 504315);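 note: 0% = DMSO vehicle and -100% = 0.29 µM artemisinin control; nearly all actives have a fitted effect of over 50% in size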
Method in brief: (§1)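 Parasite growth measured as SYBR Green DNA fluorescence (ex 485, em 535 nm) after overnight lysis following 72 h culture at 37 °C, 0.3% parasitemia, 2.5% hematocrit. Values normalized against DMSO and 0.29 uM artemisinin controls, with plate-stack correction.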

[3] = qHTS for Inhibitors of Plasmodium falciparum (7G8) proliferation (AID 504316);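 note: series mostly up to about 6.7 µM; 0% = DMSO vehicle and -100% = 0.29 µM artemisinin full kill; nearly all actives have a fitted effect of over 65% in size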
Method in brief: as §1

[4] = qHTS for Inhibitors of Plasmodium falciparum (HB3) proliferation (AID 504318);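 note: 0% = DMSO vehicle and -100% = artemisinin control; nearly all actives have a fitted effect of over 60% in size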
Method in brief: as §1

[5] = qHTS for Inhibitors of Plasmodium falciparum (CP250) proliferation (AID 504320);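 note: plate controls were DMSO vehicle for no effect and 0.29 µM artemisinin control for full effect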
Method in brief: as §1

[6] = biological target: Atrial natriuretic peptide receptor 1 (Homo sapiens) (UniProt P16066); experiment: Natriuretic polypeptide receptor (hNpr1) antagonism - Pilot CMLD screen (AID 1347052; calls by dose curve;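 note: HEK293 cells with hNpr1 stimulated by hNppA peptide at 0.1 nM; cGMP level read as GloSensor luciferase luminescence after agonist stimulation; series mostly up to about 9.2 µM; % is set by controls: 0 for no effect and ±100 for the full control effect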)
Atrial natriuretic peptide receptor 1 (Homo sapiens), sequence (P16066 whole entry, looked up): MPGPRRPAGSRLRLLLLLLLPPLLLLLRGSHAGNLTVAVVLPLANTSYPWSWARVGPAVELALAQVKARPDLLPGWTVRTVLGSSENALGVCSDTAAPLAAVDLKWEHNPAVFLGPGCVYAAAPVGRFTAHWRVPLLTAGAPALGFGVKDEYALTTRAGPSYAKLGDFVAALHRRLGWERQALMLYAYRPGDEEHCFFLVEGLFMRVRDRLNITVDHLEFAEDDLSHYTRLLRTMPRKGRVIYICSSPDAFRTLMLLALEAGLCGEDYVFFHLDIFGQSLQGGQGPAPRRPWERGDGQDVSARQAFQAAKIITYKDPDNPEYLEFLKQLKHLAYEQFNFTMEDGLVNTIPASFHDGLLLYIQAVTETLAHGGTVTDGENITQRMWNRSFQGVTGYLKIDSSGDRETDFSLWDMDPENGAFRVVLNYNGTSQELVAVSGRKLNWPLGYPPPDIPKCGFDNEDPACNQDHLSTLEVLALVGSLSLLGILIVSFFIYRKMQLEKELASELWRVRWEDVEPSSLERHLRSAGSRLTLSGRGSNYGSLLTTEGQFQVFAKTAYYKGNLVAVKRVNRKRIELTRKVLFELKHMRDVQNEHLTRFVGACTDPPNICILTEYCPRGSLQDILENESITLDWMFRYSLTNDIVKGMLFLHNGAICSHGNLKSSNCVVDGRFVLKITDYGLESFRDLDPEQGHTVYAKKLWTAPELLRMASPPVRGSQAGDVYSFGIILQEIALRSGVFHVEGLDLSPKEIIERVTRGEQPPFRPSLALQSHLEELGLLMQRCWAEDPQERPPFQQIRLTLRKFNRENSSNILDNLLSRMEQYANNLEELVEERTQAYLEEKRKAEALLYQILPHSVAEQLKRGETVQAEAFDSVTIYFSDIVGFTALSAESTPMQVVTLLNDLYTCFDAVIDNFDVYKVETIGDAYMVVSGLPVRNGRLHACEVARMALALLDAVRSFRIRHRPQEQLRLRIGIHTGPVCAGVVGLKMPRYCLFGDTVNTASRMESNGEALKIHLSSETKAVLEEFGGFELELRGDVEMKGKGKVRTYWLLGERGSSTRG

CC(=O)OC[C@H]1O[C@H](c2cc(C)cc(C)c2)C=C[C@H]1OC(C)=O
inactive: Potency [1] | Potency [2] | Potency [3] | Potency [4] | Potency [5] | Potency [6]

CCOC(=O)OC[C@H]1O[C@H](C#Cc2ccc(F)cc2F)C=C[C@H]1OC(=O)OCC
inactive: Potency [1] | Potency [2] | Potency [3] | Potency [4] | Potency [5] | Potency [6]

CC[C@H](C)[C@@H](NC(=O)O[C@@H]1C(=O)c2cc(OC)ccc2O[C@H]1c1ccc(OC)c(Br)c1)C(=O)OC
inactive: Potency [1] | Potency [2] | Potency [3] | Potency [4] | Potency [6]

CCCCC1=CC2=C(c3ccco3)C(=O)C(C)(OC(=O)c3ccc(OC)cc3)C(=O)C2=CN1CCCOC(C)C (centres undefined)
inactive: Potency [1] | Potency [2] | Potency [3] | Potency [4] | Potency [6]

COc1cccc(CC(=O)N2CCc3nc(COc4ccccc4)c4c(c3C2)CO[C@@H](C)C4)c1
inactive: Potency [1] | Potency [2] | Potency [3] | Potency [4] | Potency [6]

C[C@H]1CC[C@H]2C(=O)NC[C@H](O)CN2[C@H]1c1ccc(Br)cc1
inactive: Potency [1] | Potency [2] | Potency [3] | Potency [4] | Potency [6]

CCOC(=O)CN1C(=O)[C@]2(OCCC=C[C@@H]2C)c2c(Br)cccc21
inactive: Potency [1] | Potency [2] | Potency [3] | Potency [4] | Potency [6]

CCCCc1nc2c(c3c1C[C@H](C)OC3)CN(C(=O)c1cccnc1)CC2
inactive: Potency [1] | Potency [2] | Potency [3] | Potency [4] | Potency [6]

COCCN1C(=O)NC(c2cccc(C(F)(F)F)c2)C(C(C)=O)=C1C (centres undefined)
inactive: Potency [1] | Potency [2] | Potency [3] | Potency [4] | Potency [6]

COC(=O)C1=C2C=CCCN2C(=O)NC1c1ccccc1 (centres undefined)
inactive: Potency [1] | Potency [2] | Potency [3] | Potency [4] | Potency [5] | Potency [6]

CC(=O)C1=CN(CCC=Cc2ccccc2)C(=O)NC1c1ccccc1 (centres undefined)
inactive: Potency [1] | Potency [2] | Potency [3] | Potency [4] | Potency [5] | Potency [6]

COCCN1C(=NCC(C)C)NC(c2ccccc2)C(C(=O)OC)=C1C (centres undefined)
inactive: Potency [1] | Potency [2] | Potency [3] | Potency [4] | Potency [5] | Potency [6]

CC(=O)OC[C@H]1O[C@H](C#Cc2ccccc2)C=C[C@@H]1OC(C)=O
inactive: Potency [1] | Potency [2] | Potency [3] | Potency [4] | Potency [5] | Potency [6]

CCOC(=O)CN1C(=O)[C@]2(OCCC=C[C@@H]2C)c2cc(OC)ccc21
inactive: Potency [1] | Potency [2] | Potency [3] | Potency [4] | Potency [5] | Potency [6]

C=CCOC(=O)N[C@H](C(C(=O)OC)=C(C)NCc1ccccc1)c1ccc(Br)cc1
inactive: Potency [1] | Potency [2] | Potency [3] | Potency [4] | Potency [5] | Potency [6]

O=C1[C@@H]2[C@H]3[C@H](O)[C@H](O)CC(=NOC[C@@H](O)COCc4ccco4)[C@@H]3CC[C@H]2C(=O)N1C1CCCCC1
inactive: Potency [1] | Potency [2] | Potency [3] | Potency [4] | Potency [5] | Potency [6]

COC(=O)c1ccc(CN2C(=O)[C@]3(OCCC=C[C@@H]3C)c3c(Br)cccc32)cc1
inactive: Potency [1] | Potency [2] | Potency [3] | Potency [4] | Potency [5] | Potency [6]

C=CC[C@@H]1C=C[C@@H](ON=C2[C@H]3CCn4c(=O)n(-c5ccccc5)c(=O)n4[C@@H]3[C@H](O)[C@@H]3O[C@H]23)[C@@H](CO)O1
inactive: Potency [1] | Potency [2] | Potency [3] | Potency [4] | Potency [5] | Potency [6]

COC(=O)N[C@@H](c1cccc(C)c1)[C@@H](C)[N+](=O)[O-]
inactive: Potency [1] | Potency [2] | Potency [3] | Potency [4] | Potency [5] | Potency [6]

COC(=O)CC=C[C@@H](C)[C@@H](Cc1ccccc1Br)OC
inactive: Potency [1] | Potency [2] | Potency [3] | Potency [4] | Potency [5] | Potency [6]

COCCN1C=C2C(=O)C(C)(OC(=O)C3CCCC3)C(=O)C(c3ccccc3)=C2C=C1CCCC(=O)OC (centres undefined)
inactive: Potency [1] | Potency [2] | Potency [3] | Potency [4] | Potency [5] | Potency [6]

C=CCOC(=O)N[C@@H](c1cccc(OC)c1)[C@@H](C)C=CCC(=O)O
inactive: Potency [1] | Potency [2] | Potency [3] | Potency [4] | Potency [5] | Potency [6]

COc1cccc(O[C@H]2C=C[C@@H](c3ccccc3)O[C@H]2CO)c1
inactive: Potency [1] | Potency [2] | Potency [3] | Potency [4] | Potency [5] | Potency [6]

CCCCC1=CC2=C(c3ccco3)C(=O)C(C)(OC(=O)c3ccc(OC)cc3)C(=O)C2=CN1Cc1ccc2c(c1)OCO2 (centres undefined)
inactive: activity, negative = inhibition [1] 4.29% [at 1.12 µM] | Potency [2] | Potency [3] | Potency [4] | Potency [5] | Potency [6]

COC(=O)CCCC1=CC2=C(c3ccccc3)C(=O)C(C)(OC(=O)C3CCCC3)C(=O)C2=CN1C1CCCCC1 (centres undefined)
inactive: Potency [1] | Potency [2] | Potency [3] | Potency [4] | Potency [5] | Potency [6]

C#CCN1C(=O)[C@]2(OCCC=C[C@@H]2C)c2cc(OC)ccc21
inactive: Potency [1] | Potency [2] | Potency [3] | Potency [4] | Potency [5] | Potency [6]

C[C@H]1C[C@@H](C)O[C@@]2(C1)C(=O)N(CC1CC1)c1ccccc12
inactive: Potency [1] | Potency [2] | Potency [3] | Potency [4] | Potency [5] | Potency [6]

COC(=O)CC=C[C@@H](C)[C@H](NC(=O)OCC(Cl)(Cl)Cl)c1cccc(OC)c1
inactive: Potency [1] | Potency [2] | Potency [3] | Potency [4] | Potency [5] | Potency [6]

CCN1C(=O)[C@@H]2[C@H]3[C@H](O)[C@H](O)CC(=NOCC[C@@H]4C=C[C@H](OC(C)=O)[C@@H](COC(C)=O)O4)[C@@H]3CC[C@H]2C1=O
inactive: Potency [1] | Potency [2] | Potency [3] | Potency [4] | Potency [5] | Potency [6]

COC1=C[C@H](C(=O)NCc2ccc(Br)cc2)C(C)C(c2ccccc2)CC1=O (some centres undefined)
inactive: Potency [1] | Potency [2] | Potency [3] | Potency [4] | Potency [5] | Potency [6]

O=C1[C@@H]2[C@H]3[C@H](O)[C@H](O)CC(=NOC[C@@H](O)COCc4ccco4)[C@H]3CC[C@H]2C(=O)N1C[C@@H]1CCCO1
inactive: Potency [1] | Potency [2] | Potency [3] | Potency [4] | Potency [5] | Potency [6]
